Results reported in the supplement of paper PMC8728848.
Shown is part of a subset that was picked to be rich in the strongest signals.

Key:
Test in all cases: glycan array binding signal (z-score within array); higher = stronger binding
Settings in all cases: glycan notation: IUPAC condensed, linker removed
Fuc(a1-2)Gal = biological target: Fuc(a1-2)Gal
Procedure, shortened: (§1)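 Arrays were curated from the Consortium for Functional Glycomics database, 3228 in total, and kept only where the protein sequence was available. Binding is expressed as a within-array Z-score. This score was averaged across arrays of the same protein sequence at different concentrations or buffers and across linkers, and negative values can be read as non-binding.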

[1] = biological target: Fuc(a1-2)Gal(b1-3)GalNAc(a1-3)[Fuc(a1-2)]Gal(b1-4)GlcNAc
Procedure, shortened: as §1

[2] = biological target: Fuc(a1-2)Gal(b1-4)GlcNAc6S
Procedure, shortened: as §1

[3] = biological target: Fuc(a1-2)Gal3S(b1-4)GlcNAc
Procedure, shortened: as §1

Fuc(a1-2)Gal6S(b1-4)Glc = biological target: Fuc(a1-2)Gal6S(b1-4)Glc
Procedure, shortened: as §1

[4] = biological target: Fuc(a1-2)[Gal(a1-3)]Gal(b1-3)GlcNAc(b1-2)Man(a1-3)[Fuc(a1-2)[Gal(a1-3)]Gal(b1-3)GlcNAc(b1-2)Man(a1-6)]Man(b1-4)GlcNAc(b1-4)[Fuc(a1-6)]GlcNAc
Procedure, shortened: as §1

[5] = biological target: Fuc(a1-2)[GalNAc(a1-3)]Gal
Procedure, shortened: as §1

[6] = biological target: Fuc(a1-2)[GalNAc(a1-3)]Gal(b1-3)GlcNAc
Procedure, shortened: as §1

[7] = biological target: Fuc(a1-2)[GalNAc(b1-3)]Gal
Procedure, shortened: as §1

Gal(a1-3)Gal(b1-3)GlcNAc = biological target: Gal(a1-3)Gal(b1-3)GlcNAc
Procedure, shortened: as §1

[8] = biological target: Gal(a1-3)Gal(b1-3)GlcNAc(b1-3)GalNAc
Procedure, shortened: as §1

[9] = biological target: Gal(a1-3)Gal(b1-4)GlcNAc(b1-3)GalNAc
Procedure, shortened: as §1

[10] = biological target: Gal(a1-4)Gal(b1-4)GlcNAc(b1-3)Gal(b1-4)Glc
Procedure, shortened: as §1

[11] = biological target: Gal(b1-3)GlcNAc(a1-3)Gal(b1-4)GlcNAc
Procedure, shortened: as §1

[12] = biological target: Gal(b1-3)GlcNAc(b1-2)Man(a1-3)[Gal(b1-3)GlcNAc(b1-2)Man(a1-6)]Man(b1-4)GlcNAc(b1-4)GlcNAc
Procedure, shortened: as §1

[13] = biological target: Gal(b1-3)GlcNAc(b1-2)Man(a1-3)[Gal(b1-3)GlcNAc(b1-2)Man(a1-6)]Man(b1-4)GlcNAc(b1-4)[Fuc(a1-6)]GlcNAc
Procedure, shortened: as §1

[14] = biological target: Gal(b1-3)GlcNAc(b1-2)Man(a1-3)[GlcNAc(b1-4)][Gal(b1-3)GlcNAc(b1-2)Man(a1-6)]Man(b1-4)GlcNAc(b1-4)GlcNAc
Procedure, shortened: as §1

[15] = biological target: Gal(b1-3)GlcNAc(b1-2)[Gal(b1-3)GlcNAc(b1-6)]Man(a1-6)[Gal(b1-3)GlcNAc(b1-2)Man(a1-3)]Man(b1-4)GlcNAc(b1-4)GlcNAc
Procedure, shortened: as §1

[16] = biological target: Gal(b1-3)GlcNAc(b1-6)[Gal(b1-3)]GalNAc
Procedure, shortened: as §1

[17] = biological target: Gal(b1-4)GlcNAc(b1-2)[Gal(b1-4)GlcNAc(b1-4)]Man(a1-3)[Gal(b1-4)GlcNAc(b1-2)Man(a1-6)]Man(b1-4)GlcNAc(b1-4)GlcNAc
Procedure, shortened: as §1

[18] = biological target: Gal(b1-4)GlcNAc(b1-2)[Gal(b1-4)GlcNAc(b1-6)]Man(a1-6)[GlcNAc(b1-4)][Gal(b1-4)GlcNAc(b1-2)Man(a1-3)]Man(b1-4)GlcNAc(b1-4)GlcNAc
Procedure, shortened: as §1

[19] = biological target: Gal(b1-4)GlcNAc(b1-3)Gal(b1-4)GlcNAc
Procedure, shortened: as §1

[20] = biological target: Gal(b1-4)GlcNAc(b1-3)Gal(b1-4)GlcNAc(b1-2)Man(a1-3)[Gal(b1-4)GlcNAc(b1-3)Gal(b1-4)GlcNAc(b1-2)Man(a1-6)]Man(b1-4)GlcNAc(b1-4)GlcNAc
Procedure, shortened: as §1

[21] = biological target: Gal(b1-4)GlcNAc(b1-3)Gal(b1-4)GlcNAc(b1-2)[Gal(b1-4)GlcNAc(b1-3)Gal(b1-4)GlcNAc(b1-6)]Man(a1-6)[Gal(b1-4)GlcNAc(b1-3)Gal(b1-4)GlcNAc(b1-2)Man(a1-3)]Man(b1-4)GlcNAc(b1-4)GlcNAc
Procedure, shortened: as §1

[22] = biological target: Gal(b1-4)GlcNAc(b1-3)Gal(b1-4)GlcNAc(b1-3)Gal(b1-4)GlcNAc(b1-2)Man(a1-3)[Gal(b1-4)GlcNAc(b1-3)Gal(b1-4)GlcNAc(b1-3)Gal(b1-4)GlcNAc(b1-2)Man(a1-6)]Man(b1-4)GlcNAc(b1-4)[Fuc(a1-6)]GlcNAc
Procedure, shortened: as §1

[23] = biological target: Gal3S(b1-3)[Fuc(a1-4)]GlcNAc
Procedure, shortened: as §1

Gal3S(b1-4)Glc = biological target: Gal3S(b1-4)Glc
Procedure, shortened: as §1

GalNAc(b1-4)GlcNAc6S = biological target: GalNAc(b1-4)GlcNAc6S
Procedure, shortened: as §1

[24] = biological target: GlcA3S(b1-3)Gal(b1-4)GlcNAc(b1-3)Gal(b1-4)Glc
Procedure, shortened: as §1

[25] = biological target: GlcNAc(a1-4)Gal(b1-4)GlcNAc(b1-3)Gal(b1-4)GlcNAc(b1-3)Gal(b1-4)GlcNAc
Procedure, shortened: as §1

B1: Si Bti9 1b-HA (Solanum lycopersicum) (protein)
chain: MFESRPRSVLSLGVFVILVYLSSVPLPVNSQCNRGCDLALASFYVWRGSNLTLISEMFSTSIADIVSYNNRDNIPNQDSVIAGTRINIPFRCDCLNDGEVLGHAFPYRVKSGDTYDLVARNYSDLTTAQWMMKFNSYPENNIPNTVNLSVVVNCSCGNSDVSKDFGLFVTYPVRAEDNLTSVASAANVSEDIIRRYNPAAVSILDIGQGIIYIPGRDRNGNFPPLPTSTDGLSGGAKAPLFFNPAFLYKVVELKLAGRSRTSGYPYDVPDYAGYPYDVPDYALEVLFQ
Fuc(a1-2)Gal
  glycan array binding signal (z-score): -0.051
[1]
  glycan array binding signal (z-score): 0.182
[2]
  glycan array binding signal (z-score): -0.271
[3]
  glycan array binding signal (z-score): -0.035
Fuc(a1-2)Gal6S(b1-4)Glc
  glycan array binding signal (z-score): -0.028
[4]
  glycan array binding signal (z-score): 2.04
[5]
  glycan array binding signal (z-score): -0.349
[6]
  glycan array binding signal (z-score): -0.146
[7]
  glycan array binding signal (z-score): -0.405
Gal(a1-3)Gal(b1-3)GlcNAc
  glycan array binding signal (z-score): 9.57
[8]
  glycan array binding signal (z-score): 0.207
[9]
  glycan array binding signal (z-score): -0.182
[10]
  glycan array binding signal (z-score): -0.274
[11]
  glycan array binding signal (z-score): -0.16
[12]
  glycan array binding signal (z-score): 3.24
[13]
  glycan array binding signal (z-score): 1.03
[14]
  glycan array binding signal (z-score): 3.72
[15]
  glycan array binding signal (z-score): 2.51
[16]
  glycan array binding signal (z-score): -0.205
[17]
  glycan array binding signal (z-score): -0.324
[18]
  glycan array binding signal (z-score): -0.363
[19]
  glycan array binding signal (z-score): -0.346
[20]
  glycan array binding signal (z-score): 3.44
[21]
  glycan array binding signal (z-score): 2.69
[22]
  glycan array binding signal (z-score): 0.042
[23]
  glycan array binding signal (z-score): -0.237
Gal3S(b1-4)Glc
  glycan array binding signal (z-score): 2.57
GalNAc(b1-4)GlcNAc6S
  glycan array binding signal (z-score): -0.204
[24]
  glycan array binding signal (z-score): -0.157
[25]
  glycan array binding signal (z-score): -0.231
